Test results from PubChem BioAssay (NCI).
About 83,000 compounds went through this panel and 20% of them were active in at least one assay; those are over-represented in the sample as a whole.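 Interpretation: 100, growth as untreated; towards 0, rising growth inhibition; 0, no net growth; 0 to -100, cell death. Compounds scoring below 10 were considered active.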 A number with no mark means an inactive call. Activity calls are given as the source filed them.

Legend:
Experiment in all cases: NCI-60 one-dose screen, 48 h (100 = growth as untreated, 0 = no growth, -100 = all killed)
Conditions in all cases: 10 µM unless noted
NCI-H23 lung = test system: NCI-H23 lung
NCI-H226 lung = test system: NCI-H226 lung
NCI-H322M lung = test system: NCI-H322M lung
HOP-62 NSCLC = test system: HOP-62 NSCLC
NCI-H460 lung = test system: NCI-H460 lung
HOP-92 NSCLC = test system: HOP-92 NSCLC
NCI-H522 lung = test system: NCI-H522 lung
A549/ATCC NSCLC = test system: A549/ATCC NSCLC
786-0 renal = test system: 786-0 renal
COLO 205 colon = test system: COLO 205 colon
DU-145 prostate = test system: DU-145 prostate
K-562 leukemia = test system: K-562 leukemia
MALME-3M melanoma = test system: MALME-3M melanoma
MDA-MB-231 breast = test system: MDA-MB-231 breast
RXF 393 renal = test system: RXF 393 renal
SF-268 CNS = test system: SF-268 CNS
SF-295 CNS = test system: SF-295 CNS
SF-539 CNS = test system: SF-539 CNS
UACC-257 melanoma = test system: UACC-257 melanoma
M14 melanoma = test system: M14 melanoma

SMILES | growth (NCI-H23 lung) | growth (NCI-H226 lung) | growth (NCI-H322M lung) | growth (HOP-62 NSCLC) | growth (NCI-H460 lung) | growth (HOP-92 NSCLC) | growth (NCI-H522 lung) | growth (A549/ATCC NSCLC) | growth (786-0 renal) | growth (COLO 205 colon) | growth (DU-145 prostate) | growth (K-562 leukemia) | growth (MALME-3M melanoma) | growth (MDA-MB-231 breast) | growth (RXF 393 renal) | growth (SF-268 CNS) | growth (SF-295 CNS) | growth (SF-539 CNS) | growth (UACC-257 melanoma) | growth (M14 melanoma)
COc1cccc(-c2nc3sccn3c2-c2ccnc(NCCNS(=O)(=O)c3ccc(F)cc3)c2)c1 | 27.2% | 24% | 58.6% | 43.7% | 21.4% | 41% | 32.3% | 22.7% | 41.6% | 23.4% | 26.3% | 13.4% | 42.7% | 55.6% | 42.2% | 34.7% | 14.5% | 55.5% | 40% | 23.9%
COc1ccc(C2CC(c3ccc(Cl)cc3)=NN2/C=C2\SC(=S)N(NC(=O)Cc3ccccc3Nc3c(Cl)cccc3Cl)C2=O)cc1 (stereo not given) | 80.1% | 68.8% | 85% | 79.1% | 81.8% | -2.84% (active) | 65.7% | 57.8% | -55.2% (active) | 30% | 72.5% | 1.36% (active) | 60.5% | 42.1% | 66.2% | 62.9% | 88% | 71.1% | 88.5% | 65.9%
CC[C@H]1OC(=O)[C@H](C)[C@@H](O[C@H]2C[C@@](C)(OC)[C@@H](O)[C@H](C)O2)[C@H](C)[C@@H](O[C@@H]2O[C@H](C)C[C@H](N(C)C)[C@H]2O)[C@](C)(O)C[C@H](C)CN(C)[C@H](C)[C@@H](O)[C@]1(C)O | 93.7% | 103% | 104% | 97.7% | 102% | 67.5% | 104% | 104% | 91.7% | 45.6% | 109% | 108% | 92% | 55.2% | 85.5% | 99.1% | 108% | 102% | 124% | 96.4%
C#CCOc1ccc2ncnc(Nc3cccc(CNC(=O)CCl)c3)c2c1 | 44.5% [8.25 µM] | 27.7% [8.25 µM] | 71.3% [8.25 µM] | 13.1% [8.25 µM] | 61.3% [8.25 µM] | 54% [8.25 µM] | -47.7% [8.25 µM] (active) | 53.3% [8.25 µM] | 25.7% [8.25 µM] | 68.2% [8.25 µM] | 57.9% [8.25 µM] | 29.5% [8.25 µM] | 68.8% [8.25 µM] | 53.4% [8.25 µM] | 14% [8.25 µM] | 39.7% [8.25 µM] | 92% [8.25 µM] | 54.8% [8.25 µM] | 58.7% [8.25 µM] | 61.7% [8.25 µM]
CN(C)S(=O)(=O)c1ccc(S(=O)(=O)Nc2cccc(Cl)c2N2CCCCC2)cc1 | 84.1% | 82.9% | 98.7% | 87.9% | 93.6% | 72.4% | 68.7% | 66.9% | 87.9% | 106% | 89.1% | 55.6% | 106% | 66.6% | 88% | 89.5% | 78.1% | 94% | 74.1% | -35.4% (active)
c1ccc(CCNc2ncnc3[nH]ncc23)cc1 | 94.4% | 89.4% | 112% | 89.7% | 117% | 55.4% | 85.5% | 92.4% | 96.4% | 114% | 109% | 94.6% | 114% | 93.2% | 93.2% | 109% | 102% | 116% | 96.5% | 104%
COc1ccc(/C=C/C(=O)c2cc(O)ccc2O)cc1 | 95.8% | 94.5% | 111% | 114% | 96.6% | 70.6% | -23.6% (active) | 78.6% | 96.5% | 99% | 89.3% | 66.4% | 100% | 77.4% | 81.6% | 84.4% | 111% | 88.4% | 75.5% | 105%
Cc1cc(N2CCOCC2)nc(NCc2cc(Nc3ccnc4cc(Cl)ccc34)ccc2F)n1 | -32.9% (active) | 16.1% | -27.6% (active) | -63% (active) | -65.7% (active) | -30.8% (active) | -61% (active) | -49.4% (active) | -93.7% (active) | -70.9% (active) | -57.6% (active) | -4.96% (active) | -73.7% (active) | -78.3% (active) | -92.4% (active) | -52.5% (active) | -84.4% (active) | -80.4% (active) | -68.3% (active) | -83.7% (active)
CC[C@]1(O)C[C@@H]2CN(CCc3c([nH]c4ccccc34)[C@@](C(=O)OC)(c3cc4c(cc3OC)N(C)[C@H]3[C@@](O)(C(N)=O)[C@H](O)[C@]5(CC)[C@@H]6C[C@@H]6CN6CC[C@]43[C@@H]65)C2)C1 | 32.7% | 44.2% | 55.4% | 24.1% | 8.06% (active) | 19.3% | -32.3% (active) | 12.7% | 18% | -44.3% (active) | 4.49% (active) | 11.8% | 85.5% | 2.3% (active) | 60.4% | 30.8% | 15.8% | 7.92% (active) | 53.6% | 1.22% (active)
CCCCCCN(CCCCCC)CCC(O)c1ccc2ccccc2c1 (stereo not given) | 45.3% | 79.2% | 80.9% | 101% | 51.5% | 2.35% (active) | 60.2% | 74.5% | 54.1% | 39.5% | 74.3% | 27.9% | 68.5% | 42.4% | 46.7% | 73.3% | 52.5% | 61.9% | 85.3% | 50.2%
CC1=NN(c2nc(-c3ccc(Cl)cc3)c(C#N)c(N3CCOCC3)n2)C(=O)C1 | 80.7% | 89.8% | 101% | 87% | 99.1% | 6.28% (active) | 78.9% | 101% | 49.1% | 104% | 102% | 101% | 42% | 91.9% | 43.4% | 91.1% | 103% | 97.9% | 99.9% | 90%
Cc1ccc2c(C(C[N+](=O)[O-])c3ccco3)c(-c3ccccc3)[nH]c2c1 (stereo not given) | 51.3% | 46.5% | 53.3% | 24% | 13.9% | 39.9% | -11.7% (active) | 33.3% | 31.2% | 21.8% | 49.6% | 11.5% | 47.1% | 41.8% | 35.2% | 37.8% | 7.56% (active) | 20.4% | 43.4% | 7.34% (active)
OC(COc1cccc2ccccc12)CN1CCN(c2ccccc2Cl)CC1 (stereo not given) | 80.3% | 106% | 95.5% | 88% | 91.1% | 74.5% | 98.8% | 96.6% | 91.4% | 104% | 109% | 99.3% | 108% | 83.7% | 158% | 98.6% | 86.4% | 93.2% | -1.88% (active) | 84.7%
Cc1[nH]c(-c2cc(N)ccc2Cl)c2c1C(=O)CCCC2 | 36.3% | 36.1% | 40.8% | 15.9% | 57.3% | 24.5% | 16.2% | 45.2% | 40.1% | 22.6% | 66.3% | 23.2% | 32.4% | 22% | 19.6% | 53.5% | 31.8% | 25.3% | 18.6% | 39.3%
COc1ccc(-c2nn(-c3ccc(Cl)cc3)cc2-c2nc3ccccc3[nH]2)cc1 | 89.1% | 91.4% | 102% | 113% | 88.1% | 97% | 67.7% | 95.4% | 103% | 101% | 120% | 89% | 98.5% | 73% | 94.7% | 94.7% | 98.1% | 106% | 101% | 90%
